Measured values reported in ChEMBL document CHEMBL1201862, “PubChem BioAssay data set” (2004).
Among all 44,000 sequences or so, about 5,100 (12%) were called active. Cut-off read from the data, not from the text of the source: active = GI50 up to about 1.1 µM and inactive = higher. The full list was thinned out, with actives kept by preference. Measured potencies and affinities stand elsewhere.

test system: MCF7

| Substance | GI50 [nM] |
| --- | --- |
| [Bis(aminomethyl)tetramethylenesilane]tetrachloropaltinum(IV), CHEMBL2146189 | 1640 |
| SENNOSIDES, CHEMBL2108559 | 183 |
| [Bis(aminomethyl)dimethylsilane]tetrachloroplatinum(IV), CHEMBL2146190 | 2970 |
| [Bis(aminomethyl)pentamethylenesilane]dichloropaltinum(II), CHEMBL2146202 | 249 |
| [Bis(aminomethyl)tetramethylenesilane]dichloropaltinum(II), CHEMBL2146205 | 2220 |
| [Bis(aminomethyl)pentamethylenesilane]tetrachloropaltinum(IV), CHEMBL2146204 | 290 |
| CISPLATIN, CHEMBL11359 | 3010 |
